Measurements published in ChEMBL document CHEMBL2218924, “A broad activity screen in support of a chemogenomic map for kinase signalling research and drug discovery” (Biochem J, 2013).

Assays:
[1] = biological target: Insulin receptor (Homo sapiens) (UniProt P06213); details: at 10 µM
[2] = biological target: Insulin receptor (Homo sapiens) (UniProt P06213); details: at 1 µM
[3] = biological target: Insulin receptor (Homo sapiens) (UniProt P06213); details: at 10 µM; remark: listed apart in the source
[4] = biological target: Interleukin-1 receptor-associated kinase 1 (Homo sapiens) (UniProt P51617); details: at 1 µM
[5] = biological target: Interleukin-1 receptor-associated kinase 1 (Homo sapiens) (UniProt P51617); details: at 10 µM
[6] = biological target: T1, Interleukin-1 receptor-associated kinase 4 (Homo sapiens) (UniProt Q9NWZ3); details: at 1 µM
T1 sequence (whole entry): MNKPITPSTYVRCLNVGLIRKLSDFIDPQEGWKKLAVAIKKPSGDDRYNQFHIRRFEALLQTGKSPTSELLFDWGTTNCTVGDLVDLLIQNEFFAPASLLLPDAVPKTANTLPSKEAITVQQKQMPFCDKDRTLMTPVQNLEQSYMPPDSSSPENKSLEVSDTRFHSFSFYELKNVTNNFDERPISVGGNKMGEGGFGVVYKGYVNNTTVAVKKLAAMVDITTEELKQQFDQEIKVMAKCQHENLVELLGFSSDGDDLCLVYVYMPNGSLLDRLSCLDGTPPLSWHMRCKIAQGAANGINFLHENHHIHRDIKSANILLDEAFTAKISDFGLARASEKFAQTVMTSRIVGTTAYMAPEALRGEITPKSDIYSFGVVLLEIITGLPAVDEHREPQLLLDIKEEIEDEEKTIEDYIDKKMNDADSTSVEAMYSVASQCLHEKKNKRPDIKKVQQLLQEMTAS

[7] = biological target: T1, Interleukin-1 receptor-associated kinase 4 (Homo sapiens); details: at 10 µM
[8] = biological target: Insulin receptor-related protein (Homo sapiens) (UniProt P14616); details: at 1 µM
[9] = biological target: Insulin receptor-related protein (Homo sapiens) (UniProt P14616); details: at 10 µM
[10] = biological target: T2, Tyrosine-protein kinase ITK/TSK (Homo sapiens) (UniProt Q08881); details: at 1 µM
T2 sequence (whole entry): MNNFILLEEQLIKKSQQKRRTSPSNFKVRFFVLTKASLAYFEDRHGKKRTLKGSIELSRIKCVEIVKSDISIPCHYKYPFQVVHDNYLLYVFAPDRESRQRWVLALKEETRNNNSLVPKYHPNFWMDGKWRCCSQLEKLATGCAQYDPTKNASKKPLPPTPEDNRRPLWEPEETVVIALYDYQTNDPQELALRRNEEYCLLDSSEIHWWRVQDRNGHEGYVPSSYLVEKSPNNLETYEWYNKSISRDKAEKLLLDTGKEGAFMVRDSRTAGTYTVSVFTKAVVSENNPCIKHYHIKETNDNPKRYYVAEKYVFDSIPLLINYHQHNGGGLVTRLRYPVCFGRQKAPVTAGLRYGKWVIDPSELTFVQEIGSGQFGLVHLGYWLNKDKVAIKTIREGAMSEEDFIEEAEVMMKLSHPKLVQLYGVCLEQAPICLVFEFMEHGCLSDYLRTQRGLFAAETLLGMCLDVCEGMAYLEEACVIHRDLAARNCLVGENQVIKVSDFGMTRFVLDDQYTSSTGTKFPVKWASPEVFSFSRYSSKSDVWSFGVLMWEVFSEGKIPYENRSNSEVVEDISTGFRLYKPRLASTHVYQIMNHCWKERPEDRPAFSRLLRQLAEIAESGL

Chain of Insulin receptor (Homo sapiens) (P06213 28-758 limits assumed): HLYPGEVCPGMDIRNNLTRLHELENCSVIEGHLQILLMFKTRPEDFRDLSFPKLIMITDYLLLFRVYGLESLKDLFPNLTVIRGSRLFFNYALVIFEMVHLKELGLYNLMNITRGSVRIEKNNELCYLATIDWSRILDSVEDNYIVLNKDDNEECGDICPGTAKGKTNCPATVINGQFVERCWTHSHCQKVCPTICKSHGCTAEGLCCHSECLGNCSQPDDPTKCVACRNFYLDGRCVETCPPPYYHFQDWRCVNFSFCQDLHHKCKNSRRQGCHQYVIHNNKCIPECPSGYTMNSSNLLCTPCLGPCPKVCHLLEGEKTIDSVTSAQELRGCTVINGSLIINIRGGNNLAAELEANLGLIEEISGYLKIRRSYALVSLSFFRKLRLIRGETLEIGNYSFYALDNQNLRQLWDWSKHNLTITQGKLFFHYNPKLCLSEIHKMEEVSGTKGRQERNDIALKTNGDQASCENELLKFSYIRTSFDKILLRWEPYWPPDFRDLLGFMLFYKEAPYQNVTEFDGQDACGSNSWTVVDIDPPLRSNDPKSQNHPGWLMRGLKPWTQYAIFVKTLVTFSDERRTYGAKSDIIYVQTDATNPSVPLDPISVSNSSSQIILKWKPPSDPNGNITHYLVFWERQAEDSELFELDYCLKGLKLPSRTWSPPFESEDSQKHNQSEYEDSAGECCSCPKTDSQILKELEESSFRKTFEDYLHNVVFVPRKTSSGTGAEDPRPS
Chain of Insulin receptor (Homo sapiens) (P06213 763-1382 limits assumed): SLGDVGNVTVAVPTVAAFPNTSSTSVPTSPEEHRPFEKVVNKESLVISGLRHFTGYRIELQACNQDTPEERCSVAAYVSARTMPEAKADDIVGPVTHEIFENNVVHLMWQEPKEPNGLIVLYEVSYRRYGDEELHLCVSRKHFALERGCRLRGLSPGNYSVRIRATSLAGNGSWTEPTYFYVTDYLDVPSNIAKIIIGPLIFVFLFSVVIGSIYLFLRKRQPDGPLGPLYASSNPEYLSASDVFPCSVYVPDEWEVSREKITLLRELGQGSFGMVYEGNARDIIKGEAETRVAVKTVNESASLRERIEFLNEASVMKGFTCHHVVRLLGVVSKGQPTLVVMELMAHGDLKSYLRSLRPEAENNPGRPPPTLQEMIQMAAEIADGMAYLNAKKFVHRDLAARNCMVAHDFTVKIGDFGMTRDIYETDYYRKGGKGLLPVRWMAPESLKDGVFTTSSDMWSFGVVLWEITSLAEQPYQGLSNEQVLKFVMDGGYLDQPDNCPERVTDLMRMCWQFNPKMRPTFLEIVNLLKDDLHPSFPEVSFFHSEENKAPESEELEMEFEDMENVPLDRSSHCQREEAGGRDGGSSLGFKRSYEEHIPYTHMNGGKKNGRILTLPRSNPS
Chain of Insulin receptor-related protein (Homo sapiens) (P14616 27-742 limits assumed): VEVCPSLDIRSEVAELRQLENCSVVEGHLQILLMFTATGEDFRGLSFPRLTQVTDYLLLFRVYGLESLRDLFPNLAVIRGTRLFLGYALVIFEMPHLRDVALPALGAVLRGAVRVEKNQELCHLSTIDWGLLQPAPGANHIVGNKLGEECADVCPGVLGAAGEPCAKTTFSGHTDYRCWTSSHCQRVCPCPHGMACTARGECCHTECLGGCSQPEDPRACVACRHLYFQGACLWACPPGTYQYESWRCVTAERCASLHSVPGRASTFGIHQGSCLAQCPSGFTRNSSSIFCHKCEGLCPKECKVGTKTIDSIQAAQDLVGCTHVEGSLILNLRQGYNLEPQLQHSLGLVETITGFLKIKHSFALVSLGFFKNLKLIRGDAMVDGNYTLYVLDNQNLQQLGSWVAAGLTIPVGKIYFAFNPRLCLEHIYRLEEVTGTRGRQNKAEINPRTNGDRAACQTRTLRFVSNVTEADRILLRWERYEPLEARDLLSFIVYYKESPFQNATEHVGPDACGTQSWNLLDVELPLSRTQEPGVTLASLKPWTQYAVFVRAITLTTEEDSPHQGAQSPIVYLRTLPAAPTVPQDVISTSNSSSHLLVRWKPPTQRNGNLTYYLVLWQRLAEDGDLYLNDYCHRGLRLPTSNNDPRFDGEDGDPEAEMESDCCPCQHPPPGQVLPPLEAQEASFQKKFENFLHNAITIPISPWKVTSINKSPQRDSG
Chain of Insulin receptor-related protein (Homo sapiens) (P14616 747-1297 limits assumed): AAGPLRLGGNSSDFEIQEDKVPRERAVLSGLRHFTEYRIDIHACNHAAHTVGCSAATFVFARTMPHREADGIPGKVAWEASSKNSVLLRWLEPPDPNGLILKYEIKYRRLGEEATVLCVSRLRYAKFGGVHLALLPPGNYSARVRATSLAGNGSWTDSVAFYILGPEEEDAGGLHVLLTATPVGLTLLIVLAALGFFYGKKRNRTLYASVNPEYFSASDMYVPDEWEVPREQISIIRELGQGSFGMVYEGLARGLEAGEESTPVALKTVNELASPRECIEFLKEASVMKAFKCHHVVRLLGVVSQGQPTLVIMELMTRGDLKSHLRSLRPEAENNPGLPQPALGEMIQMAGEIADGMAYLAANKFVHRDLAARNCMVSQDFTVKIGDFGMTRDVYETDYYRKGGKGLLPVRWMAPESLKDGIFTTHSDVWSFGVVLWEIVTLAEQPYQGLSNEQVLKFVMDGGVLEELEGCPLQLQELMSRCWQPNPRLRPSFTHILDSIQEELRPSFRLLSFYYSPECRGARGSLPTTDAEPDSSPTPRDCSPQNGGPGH
Chain of Interleukin-1 receptor-associated kinase 1 (Homo sapiens) (P51617 whole entry, looked up): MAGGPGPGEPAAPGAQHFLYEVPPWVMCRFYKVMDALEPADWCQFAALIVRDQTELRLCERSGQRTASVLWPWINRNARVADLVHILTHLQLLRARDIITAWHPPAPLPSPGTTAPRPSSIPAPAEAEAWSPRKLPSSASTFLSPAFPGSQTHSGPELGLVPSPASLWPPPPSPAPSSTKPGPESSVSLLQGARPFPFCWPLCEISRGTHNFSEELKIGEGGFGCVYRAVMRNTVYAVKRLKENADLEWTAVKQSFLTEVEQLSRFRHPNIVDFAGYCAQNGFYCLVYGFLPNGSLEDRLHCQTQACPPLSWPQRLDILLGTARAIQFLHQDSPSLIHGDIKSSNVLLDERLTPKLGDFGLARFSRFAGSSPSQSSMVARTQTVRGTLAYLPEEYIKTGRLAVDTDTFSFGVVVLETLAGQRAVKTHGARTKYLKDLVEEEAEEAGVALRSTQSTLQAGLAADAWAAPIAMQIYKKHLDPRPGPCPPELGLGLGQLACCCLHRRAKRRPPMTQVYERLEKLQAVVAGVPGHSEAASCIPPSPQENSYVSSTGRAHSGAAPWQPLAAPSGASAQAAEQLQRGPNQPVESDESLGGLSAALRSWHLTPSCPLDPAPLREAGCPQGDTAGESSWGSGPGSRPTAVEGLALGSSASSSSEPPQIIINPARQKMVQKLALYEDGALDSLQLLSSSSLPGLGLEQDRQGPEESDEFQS

SMILES	residual activity [1]	residual activity [2]	residual activity [3]	residual activity [4]	residual activity [5]	residual activity [6]	residual activity [7]	residual activity [8]	residual activity [9]	residual activity [10]
COc1ccc(OC)c2c(=S)c3ccccc3[nH]c12	103%	101%	89%	101%	102%	86%	68%	106%	103%	98%
c1ccc(-c2n[nH]cc2-c2ccnc3ccccc23)nc1	84%	99%	105%	91%	73%	87%	101%	132%	79%	97%
NC(=O)c1ccc2[nH]c(-c3ccc(Oc4ccc(Cl)cc4)cc3)nc2c1	108%	100%	94%	95%	82%	80%	79%	107%	101%	102%
Oc1ccc(-c2nc(-c3ccc(F)cc3)c(-c3ccncc3)[nH]2)cc1	126%	97%	90%	104%	79%		88%		98%	108%
COc1cc2ncnc(N3CCN(C(=O)Nc4ccc(Oc5ccccc5)cc4)CC3)c2cc1OC	113%	98%	97%	76%	57%	87%	98%	117%	80%	88%
O=[N+]([O-])c1ccc(-c2nc(-c3ccc(F)cc3)c(-c3ccncc3)[nH]2)cc1	109%	105%	95%	107%	108%	104%	97%	124%	98%	108%
CC(C)n1cnc2c(NCc3ccccc3)nc(NCCCO)nc21	70%	99%	75%	105%	106%	93%	76%	106%	84%	105%
CC#CC(=O)Nc1cc2c(Nc3ccc(F)c(Cl)c3)ncnc2cn1	85%	103%	98%	94%	73%	103%	98%	127%	86%	100%
Nc1nc(Nc2ccc(S(N)(=O)=O)cc2)nn1C(=S)Nc1c(F)cccc1F				8%	16%	8%	0%			44%
O=C1NC(=O)c2cc(Nc3ccc(F)cc3)c(Nc3ccc(F)cc3)cc21	103%	94%	85%	83%	63%	99%	110%	122%	83%	110%
COc1cc2ncnc(Nc3ccc(NC(=O)c4ccccc4)cc3)c2cc1OC	92%	105%		100%	99%		97%		79%	
N#Cc1cnc2cnc(NCc3cccnc3)cc2c1Nc1ccc(F)c(Cl)c1	123%	72%	52%	93%	103%	64%	43%	90%	89%	72%
CCN(CC)C(=O)c1ccc(Nc2nc(OCC3CCCCC3)c3nc[nH]c3n2)cc1	143%	47%	7%		35%	57%	15%	69%	1%	32%
O=C1Nc2cc(Br)ccc2/C1=C1/Nc2ccccc2/C1=N\O	82%	98%	83%	93%	90%	35%	34%	78%	85%	22%
Cc1cc2ncc(-c3ccccc3)nc2cc1C				99%	94%			124%	71%	93%
COc1ccc(S(=O)(=O)N(CCO)c2ccccc2CN(C)C/C=C/c2ccc(Cl)cc2)cc1	114%	100%	90%	99%	106%	81%	75%	117%	90%	99%
O=c1cc(-c2cccc3c2Sc2ccccc2S3)oc(N2CCOCC2)c1	136%	98%	99%	102%		100%	98%	119%	96%	105%
CNc1cc2c(Nc3cccc(Br)c3)ncnc2cn1	48%	96%	103%	95%	75%	96%	61%	135%	71%	104%
COc1cc2ncc(-c3ccccc3)nc2cc1OC								137%	80%	

SMILES	residual activity [1]	residual activity [2]	residual activity [3]	residual activity [4]	residual activity [5]	residual activity [6]	residual activity [7]	residual activity [8]	residual activity [9]	residual activity [10]
N#CCCc1ccc2c(c1)-c1[nH]c3ccc([N+](=O)[O-])cc3c1CC(=O)N2			76%	45%	20%	62%	28%	100%	81%	81%
c1ccc(-c2n[nH]c3c2oc2ccccc23)cc1				96%	98%	91%	68%	141%	73%	98%
Cn1cc(/C=C2\C(=O)Nc3ccc(S(N)(=O)=O)cc32)c2ccccc21	95%	66%	64%	1%	15%	0%	-1%	124%	35%	8%
O=C1NC(=O)/C(=C\c2ccc3nccnc3c2)S1	94%	103%	97%	76%	35%	104%	91%	127%	58%	97%
Nc1ccc2ncnc(NCCc3ccc(Oc4ccccc4)cc3)c2c1	35%	101%	92%	100%	101%	88%	58%	101%	108%	80%
CO[C@@H]1[C@H](N(C)C(=O)c2ccccc2)C[C@H]2O[C@]1(C)n1c3ccccc3c3c4c(c5c6ccccc6n2c5c31)C(=O)NC4		80%	72%	85%	74%	53%	47%	98%	57%	56%
Cc1cc(Nc2nc(-c3ccccc3)nc3ccccc23)n[nH]1	5%	36%	7%	69%	23%	45%	12%	8%	1%	5%
O=C(Nc1cccc(Nc2nccc(Nc3cccc(C(F)(F)F)c3)n2)c1)C1CC1	12%	86%	97%	81%	82%	50%	44%	13%	1%	96%
O=C(Nc1cccc(Nc2cc(Nc3cccc(C(F)(F)F)c3)ncn2)c1)C1CC1	94%	97%	106%	95%	96%	97%	80%	117%	63%	105%
O=C1c2ccccc2-[n+]2ccc3c([nH]c4ccccc43)c21	93%	101%	86%	106%		79%	78%	101%	92%	96%
O=C1NC(=O)/C(=C/c2ccc3c(c2)OC(F)(F)O3)S1	103%	104%	98%	102%	80%	111%	106%	139%	99%	103%
Oc1ccc(Nc2nc(-c3ccc(Cl)cc3)cs2)cc1	133%	108%	103%	100%	111%	108%	97%	115%	85%	104%
CC(=O)c1ccc(N2CCOCC2)cc1O	81%	104%	97%	105%	95%	95%	98%			97%
c1ccc2c(-c3ccncc3)c[nH]c2c1	70%	97%	87%	76%	57%	94%	99%		83%	101%
N#CC(C#N)=C(N)/C(C#N)=C/c1ccc(O)cc1	83%	98%	93%		84%			142%	76%	
Cc1cccc(-c2[nH]c(C(C)(C)C)nc2-c2ccc3c(c2)OCO3)n1	89%			87%	75%			104%	88%	96%
O=C1Nc2ccc(Br)cc2/C1=C\c1cc2c([nH]1)CCCC2	79%					82%	77%	114%	63%	
O=c1c2ccccc2[nH]c(=S)n1CCN1CCC(=C(c2ccc(F)cc2)c2ccc(F)cc2)CC1	121%	105%	101%	83%	86%	105%	103%	120%	71%	109%
